According to PubChem BioAssay (NCI):
About 83,000 compounds went through this panel and 20% of them were active in at least one assay; those are over-represented in the sample as a whole.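 Negative percent growth values reflect cell death: -40 means 40% of the cells present at the start died, and -100 means all died.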 A number with no mark means an inactive call. The source made the active and inactive calls. Rule for the calls: active = growth percent below 10; inactive = the rest.

Columns and labels:
Experiment in all cases: NCI-60 one-dose screen, 48 h (100 = growth as untreated, 0 = no growth, -100 = all killed)
Details in all cases: 10 µM
[1] = test system: HT29 colon
[2] = test system: SNB-75 CNS
[3] = test system: SNB-19 CNS
[4] = test system: U251 CNS
[5] = test system: PC-3 prostate
[6] = test system: SK-MEL-5 melanoma
[7] = test system: UACC-62 melanoma
[8] = test system: SK-MEL-28 melanoma
[9] = test system: SK-MEL-2 melanoma
[10] = test system: EKVX NSCLC
[11] = test system: SN12C renal
[12] = test system: UO-31 renal
[13] = test system: TK-10 renal
[14] = test system: ACHN renal
[15] = test system: CAKI-1 renal
[16] = test system: MOLT-4 leukemia
[17] = test system: SR leukemia
[18] = test system: LOX IMVI melanoma
[19] = test system: CCRF-CEM leukemia
[20] = test system: A498 renal

CNc1ccc(CSc2ccc(C)cc2)cc1
growth [1]: 100%
growth [2]: 60.7%
growth [3]: 93.3%
growth [4]: 52.4%
growth [5]: 60%
growth [6]: 67.7%
growth [7]: 86.2%
growth [8]: 93.8%
growth [9]: 96.8%
growth [10]: 102%
growth [11]: 29.4%
growth [12]: 24.1%
growth [13]: 86.1%
growth [14]: 108%
growth [15]: 73.2%
growth [16]: 82.6%
growth [17]: 80.4%

CC(=O)CSC(C)=O
growth [1]: 105%
growth [2]: 84.3%
growth [3]: 100%
growth [4]: 98%
growth [5]: 86.6%
growth [6]: 98.9%
growth [18]: 101%
growth [8]: 95.6%
growth [9]: 116%
growth [11]: 100%
growth [12]: 91.3%
growth [13]: 122%
growth [14]: 97.8%
growth [15]: 91.6%
growth [19]: 94.8%
growth [16]: 105%

CN(C)C=Nc1cc(Cl)ccc1Cl
growth [1]: 100%
growth [2]: 89.8%
growth [3]: 95.3%
growth [4]: 115%
growth [5]: 99.8%
growth [6]: 101%
growth [18]: 102%
growth [8]: 102%
growth [9]: 97%
growth [11]: 97.7%
growth [12]: 100%
growth [13]: 116%
growth [14]: 109%
growth [15]: 96.5%
growth [20]: 105%
growth [19]: 97.4%
growth [16]: 108%
growth [17]: 108%

O=C(Nc1ccc(Cl)c(Cl)c1)Nc1c(Oc2ccc(Cl)c(Cl)c2)ccc(Cl)c1S(=O)(=O)O
growth [1]: 4.55% (active)
growth [2]: -11.6% (active)
growth [3]: 48.3%
growth [4]: 22.1%
growth [5]: 19.6%
growth [6]: 7.15% (active)
growth [18]: 33.8%
growth [8]: 54.8%
growth [9]: -1.82% (active)
growth [10]: 38.2%
growth [11]: 36.4%
growth [12]: 21.2%
growth [13]: 25.3%
growth [14]: 61.2%
growth [15]: 12.1%
growth [20]: -13.3% (active)
growth [19]: 13.5%
growth [16]: 25%
growth [17]: 1.34% (active)

Cc1ccc(NC(=O)CSc2nc3ccccc3c(=O)n2CCc2ccccc2)c(C(=O)O)c1
growth [1]: 111%
growth [2]: 84.3%
growth [3]: 105%
growth [4]: 101%
growth [5]: 97.8%
growth [6]: 105%
growth [18]: 99.6%
growth [8]: 108%
growth [9]: 89.8%
growth [10]: 73.4%
growth [11]: 96.6%
growth [12]: 78.5%
growth [13]: 117%
growth [14]: 91.1%
growth [15]: 81.5%
growth [20]: 87%

Fc1cc(C(F)(F)F)ccc1-c1cncnc1NC1CCCCCC1
growth [1]: 110%
growth [2]: 80.3%
growth [3]: 94.2%
growth [4]: 79.9%
growth [5]: 87.1%
growth [6]: 92.2%
growth [18]: 98.3%
growth [8]: 111%
growth [9]: 98.8%
growth [11]: 89.7%
growth [12]: 79.9%
growth [13]: 113%
growth [14]: 91.5%
growth [15]: 85.5%
growth [20]: 49.6%
growth [19]: 91.2%
growth [16]: 98.1%
growth [17]: 118%

O=C(c1ccc(Cl)cc1Cl)N1CCOCC1
growth [1]: 105%
growth [2]: 81.8%
growth [3]: 103%
growth [4]: 105%
growth [5]: 96.4%
growth [6]: 96.3%
growth [18]: 96.8%
growth [8]: 110%
growth [9]: 96.5%
growth [11]: 105%
growth [12]: 83.4%
growth [13]: 101%
growth [14]: 103%
growth [20]: 91.2%
growth [19]: 106%
growth [16]: 99.1%

N#CSCC1CC(O)(c2ccccc2)CC(c2ccc(Cl)cc2)O1 (stereo unspecified)
growth [1]: 3.59% (active)
growth [2]: 49.2%
growth [3]: 81.5%
growth [4]: 55.2%
growth [5]: 29.4%
growth [6]: 68.3%
growth [18]: 13.1%
growth [8]: 72.1%
growth [9]: 40.5%
growth [10]: 54%
growth [11]: 23.2%
growth [12]: 15.1%
growth [13]: -5.7% (active)
growth [14]: 48.3%
growth [15]: 44.5%
growth [19]: 15%
growth [16]: -11.5% (active)
growth [17]: 11.4%

N=C(N)c1ccc(-c2ccc(-c3cccs3)s2)s1
growth [1]: -79.5% (active)
growth [2]: -31.7% (active)
growth [3]: -13.4% (active)
growth [4]: -85.9% (active)
growth [5]: 5.1% (active)
growth [6]: -9.08% (active)
growth [18]: -75.7% (active)
growth [8]: -94.7% (active)
growth [9]: -0.961% (active)
growth [11]: -74.9% (active)
growth [12]: -77.1% (active)
growth [13]: -51.1% (active)
growth [14]: 66.4%
growth [15]: -49% (active)
growth [20]: -32.6% (active)
growth [19]: -52.3% (active)
growth [16]: -55.7% (active)
growth [17]: -50.9% (active)

NC(=O)CC1(c2ccccc2)CCCCC1
growth [1]: 104%
growth [2]: 95.3%
growth [3]: 105%
growth [4]: 102%
growth [5]: 99.4%
growth [6]: 106%
growth [8]: 110%
growth [9]: 102%
growth [11]: 101%
growth [12]: 93.1%
growth [13]: 109%
growth [14]: 104%
growth [15]: 96.8%
growth [20]: 102%
growth [16]: 94.2%
growth [17]: 90.9%

Cc1nc2c(c(=O)[nH]1)OCN(Cc1ccccc1)C2
growth [1]: 105%
growth [2]: 89.6%
growth [3]: 97.2%
growth [4]: 108%
growth [5]: 89.1%
growth [6]: 102%
growth [18]: 101%
growth [8]: 105%
growth [9]: 130%
growth [11]: 104%
growth [12]: 79.3%
growth [13]: 119%
growth [14]: 104%
growth [15]: 103%
growth [20]: 75.5%
growth [19]: 90.5%
growth [16]: 95.9%
growth [17]: 93.6%

Nc1ccc2c(c1)C1(CCC2)NC(=O)NC1=O (stereo unspecified)
growth [1]: 104%
growth [2]: 90.2%
growth [3]: 96.6%
growth [4]: 91.5%
growth [5]: 92%
growth [6]: 98.6%
growth [8]: 113%
growth [9]: 99.7%
growth [11]: 97.3%
growth [12]: 93.3%
growth [13]: 109%
growth [14]: 101%
growth [15]: 95.7%
growth [20]: 101%
growth [19]: 96.9%
growth [16]: 98.8%
growth [17]: 89.7%

CC(C)(C)c1ccc(N2CSC(=S)N(c3ccc(C(C)(C)C)cc3)C2)cc1
growth [1]: 105%
growth [2]: 76.1%
growth [3]: 95.4%
growth [4]: 100%
growth [5]: 73.8%
growth [6]: 96.3%
growth [18]: 101%
growth [8]: 105%
growth [9]: 101%
growth [10]: 84.1%
growth [11]: 99.6%
growth [12]: 79.4%
growth [13]: 111%
growth [14]: 89%
growth [20]: 107%
growth [19]: 88.5%
growth [16]: 100%
growth [17]: 112%

N#CCCN1C/C(=C/c2ccc(Br)cc2)C(=O)/C(=C/c2ccc(Br)cc2)C1
growth [1]: -33.8% (active)
growth [2]: 33.3%
growth [3]: -46.6% (active)
growth [4]: -80.8% (active)
growth [5]: -34% (active)
growth [6]: 1.94% (active)
growth [8]: -36.8% (active)
growth [9]: 5.41% (active)
growth [11]: -51.2% (active)
growth [12]: -91.3% (active)
growth [13]: -29.1% (active)
growth [14]: -53.5% (active)
growth [15]: -7.84% (active)
growth [20]: -39.7% (active)
growth [19]: -5.67% (active)
growth [16]: 2.26% (active)
growth [17]: -17.3% (active)

Cc1ccc(C(=O)N2C/C(=C/c3ccc(F)cc3)C(=O)/C(=C/c3ccc(F)cc3)C2)cc1
growth [1]: 74.1%
growth [2]: 59.7%
growth [3]: 97.8%
growth [4]: 88.9%
growth [5]: 85.2%
growth [6]: 94.6%
growth [18]: 54.5%
growth [8]: 105%
growth [9]: 84%
growth [11]: 92.4%
growth [12]: 64.3%
growth [13]: 102%
growth [14]: 103%
growth [15]: 81.3%
growth [20]: 93.5%
growth [19]: 63.1%
growth [16]: 71.6%
growth [17]: 20.4%

c1ccc2c(c1)oc1c3cccnc3ccc21
growth [1]: 95.8%
growth [2]: 70.1%
growth [3]: 95.3%
growth [4]: 97.9%
growth [5]: 79.3%
growth [6]: 96.7%
growth [18]: 87.1%
growth [8]: 92.7%
growth [9]: 96.9%
growth [10]: 64.4%
growth [11]: 93.2%
growth [12]: 44.2%
growth [13]: 118%
growth [14]: 87.9%
growth [15]: 84.1%
growth [20]: 87.2%
growth [19]: 111%
growth [16]: 61.4%

O=C(/C(=C/c1ccccc1)CN1CCCCC1)c1ccccc1
growth [1]: -30.6% (active)
growth [2]: 30.6%
growth [3]: 45.9%
growth [4]: -22.7% (active)
growth [5]: -9.65% (active)
growth [6]: -86% (active)
growth [18]: -75.1% (active)
growth [8]: -63% (active)
growth [11]: -47.5% (active)
growth [12]: -93.8% (active)
growth [13]: -41.3% (active)
growth [14]: -59.3% (active)
growth [15]: -3.31% (active)
growth [20]: -77.1% (active)
growth [19]: 7.4% (active)
growth [16]: 3.27% (active)
growth [17]: -12.4% (active)

c1ccc([I+]c2ccccc2)cc1
growth [1]: 31.4%
growth [2]: 63.6%
growth [3]: 85.5%
growth [4]: 70.9%
growth [5]: 69.8%
growth [6]: 55.7%
growth [18]: 43.1%
growth [8]: 87.4%
growth [11]: 96.7%
growth [12]: 45.9%
growth [13]: 56.6%
growth [14]: 77.1%
growth [15]: 37.3%
growth [20]: 65%
growth [19]: 51.5%
growth [16]: 62.9%
